ChEMBL document CHEMBL4513216, “Probing the Open Global Health Chemical Diversity Library for Multistage-Active Starting Points for Next-Generation Antimalarials” (ACS Infect Dis, 2020)
Among all 69,000 compounds or so, about 8,600 (12%) showed an effect of 50% or more. For the sample, strong results were picked, then their nearest neighbours and some compounds at random.

These molecules were tested on Plasmodium berghei (assay: Screen against P. berghei liver stage (PbLuc), transformed with Luciferase, at 10uM). Details: tested at 10 uM.
Format: functional, HepG2

Row | Structure (SMILES) | INHIBITION
1 | Fc1ccc2[nH]c(C3CCCN3CCc3ccccn3)nc2c1 (stereo not given) | 21.8%
2 | CS(=O)(=O)N1CCCC12CCCN(C(=O)c1ccc3c(c1)OCO3)C2 (stereo not given) | -1.15%
3 | CC(CNC(=O)c1cccc(C#N)c1)N1CCc2ccccc21 (stereo not given) | -8.51%
4 | CSc1ccccc1C(=O)N(C)Cc1nncn1C(C)C | 37.4%
5 | CCCc1nnc2sc(-c3cc(C(C)C)n[nH]3)nn12 | 35.7%
6 | Cc1ccoc1C(=O)N1CCn2cc(CN3CCCC3)nc2C1 | 28.7%
7 | CC(c1nc(-c2ccccc2)no1)N1CCc2c(ncn2C2CC2)C1 (stereo not given) | 78.3%
8 | Cc1nc(C2CN(C)CCO2)cc(N2CCC(C(N)=O)CC2)n1 (stereo not given) | -20.2%
9 | CC(C)Sc1ncccc1C(=O)NCc1ccoc1 | 42.9%
10 | CC(C)N1CCN(C)CC1c1nnc2ccc(C(=O)N3CCCC3)cn12 (stereo not given) | 82.8%
11 | COc1cc(C)sc1C(=O)N1CCC(Nc2cccnc2)CC1 | 18.5%
12 | CC(C)CN(Cc1ccsc1)C(=O)CCCn1cncn1 | 62.8%
13 | Cn1[nH]c(C2CC2)c(-c2ccc3c(c2)OCO3)c1=N | 16.5%
14 | COc1c(C2CCCN2CC(=O)N(C)c2nccs2)c(C)nn1C (stereo not given) | 8.7%
15 | CN(C)[C@@H]1CCN(c2ncccn2)[C@H]1Cc1cccnc1 | -31.4%
16 | NC(=O)c1ccc(CN2CCCC(N3CCCCCC3)C2)cc1 (stereo not given) | 22%
17 | CCCN(CCS(C)(=O)=O)C1CCc2ccccc2C1 (stereo not given) | 53.5%
18 | CNCC(=O)N1CCCCC1c1nccc(C)n1 (stereo not given) | 18.3%
19 | Cc1noc(C)c1S(=O)(=O)N(C)Cc1nn(C)c(Cl)c1Cl | 15.9%
20 | Cn1cc(C(=O)NC[C@H]2OC[C@@H]3CCN(C4CCOCC4)C[C@@H]32)cn1 | 45.8%
21 | CCc1c(C)n(CC(=O)OC)c2nc3ccccc3n2c1=O | 15%
22 | C[C@]1(O)CCN(Cc2ncccc2F)C[C@@H]1Oc1cccc(F)c1 | -4.51%
23 | CS(=O)(=O)N1CCn2c(C(=O)N3CCOCC3)cnc2C1 | 52.6%
24 | Cc1cc(N2CCC(NC(=O)CCc3ccco3)CC2)nc(C)n1 | 38.7%
25 | CN(C)CCn1nc(C2CCN(S(=O)(=O)N(C)C)C2)c2cccnc21 (stereo not given) | 6.33%
26 | Cc1cccc(CC(=O)N2CCOCC2c2c(C)n[nH]c2C)c1 (stereo not given) | 53.8%
27 | Cc1ncsc1CCN(C)C(=O)CCc1nc2cccnc2n1C | -51%

Row | Structure (SMILES) | INHIBITION
28 | CCn1c(C)cc(C(=O)N2CCCC(n3ccnc3C)C2)c1C (stereo not given) | -11.3%
29 | CC(=O)N1CCN(C(=O)c2ccc3ccn(C)c3c2)CC1 | 63.3%
30 | Cc1nc(NCC2CC2)nc2c1COCC21CCNC1 (stereo not given) | 38.1%
31 | Cc1cc(O)n2nc(C3CCN(C(=O)c4ccccn4)CC3)cc2n1 | 7.55%
32 | CC(C)(C)NC(=O)c1ccn(COc2c(Cl)cccc2Cl)n1 | 20.9%
33 | Cc1csc([C@H]2C[C@@H]3CCN(C(=O)c4ccnnc4)C[C@H]3O2)n1 | 4.61%
34 | COCc1nc2cc(NCc3csc(C)n3)ccc2o1 | 14.9%
35 | O=C(c1ccccc1)N1CCC2(CC1)CNc1c(F)cccc12 | 60.3%
36 | O=S(=O)(c1ccc(Cl)cc1)N1CCc2nc(C3CCNCC3)ncc2C1 | 9.93%
37 | COc1ccccc1C1(CNc2nnc(C)c(C)c2C#N)CCOCC1 | -10.2%
38 | CCn1ccnc1CN(C)c1cc(OC)ncn1 | 58.2%
39 | CCN(CC)CCCNc1nccc(-c2cn(C)nc2C)n1 | 43.9%
40 | CC(C)CCN(C(=O)CCn1cc(S(N)(=O)=O)cn1)C1CC1 | 11.4%
41 | CS(=O)(=O)NCc1nnc2n1CCN(Cc1ccncc1)C2 | 64.9%
42 | COc1nn(C)c2c1CCCN(S(=O)(=O)c1cccc(F)c1)C2 | -31.3%
43 | CC(C)CN1CCC(NC(=O)c2ccc(F)cc2Cl)CC1 | -23.4%
44 | Cc1ccc(CN2CCC3(CC2)CN(c2ccccc2)C(=O)CO3)o1 | 68.4%
45 | CCOC(=O)N1CCN(C(=O)c2snnc2-c2ccc(OC)cc2)CC1 | 4.66%
46 | Cc1nc(CCNC(=O)NC2CCCN(c3ncccn3)C2)cs1 (stereo not given) | 8.03%
47 | Cc1cc(CN2CCCn3nc(CCC(=O)O)cc3C2)ccc1F | 60.2%
48 | CCCN1CC(NC(=O)Nc2nc(C)n(C(C)C)n2)CC1=O (stereo not given) | 44.6%
49 | COCCN1CCOCC12CCN(c1ccc(C#N)cc1)CC2 | 49.7%
50 | CC(C)(O)CN1CCN(C(=O)c2ccc(Cl)c3cccnc23)CC1 | 36.9%
51 | CCn1c(CNCC2CCCN2c2cccnn2)nc2ccccc21 (stereo not given) | -0.113%
52 | CN(Cc1nnc(C2CC2)n1C)C1CCN(CCc2cnn(C)c2)C1 (stereo not given) | 7.08%
53 | CCOC(=O)Cn1c(=O)nc(N)c2c(-c3ccc(OC)cc3)csc21 | 18.3%
54 | CNc1cc(C)nc(C2COCCN2CCc2ccc(F)cc2)n1 (stereo not given) | 19.6%

Row | Structure (SMILES) | INHIBITION
55 | Cc1cc(NC(=O)CN2CCCC2Cn2nc(C)nc2C)n(C)n1 (stereo not given) | 38.8%
56 | COc1cccc(CNC(=O)CCNS(=O)(=O)c2ccc(C)cc2)c1 | -31.3%
57 | CN(CC(=O)NC(Cc1ccsc1)c1cccnc1)Cc1ccccn1 (stereo not given) | 26.1%
58 | CC(C)NC(=O)N1CCC(c2nnc3n2CCNC3)CC1 | 59.8%
59 | CC(=O)N1CCCc2sc(C(=O)Nc3ccc(C)nc3)nc21 | 34.6%
60 | O=C(NCc1ccccc1F)C1=NOC2(CCNC2)C1 (stereo not given) | 7.65%
61 | OCCNc1cc(N2CCC(n3cc(C4CCCC4)nn3)CC2)ncn1 | 28%
62 | CN(C(=O)Cn1nc(-c2ccccc2Cl)ccc1=O)C1CCS(=O)(=O)C1 (stereo not given) | 48.1%
63 | CN(C)[C@@H]1CCN(C(=O)c2ccsc2)[C@H]1Cc1cnn(C)c1 | 48.3%
64 | Cc1cc(N2CCC3(CCCN(CCO)C3=O)C2)nc2ccccc12 (stereo not given) | 57.2%
65 | CC(CN1CCOCC1)NC(=O)N1CCN(S(C)(=O)=O)CC1 (stereo not given) | -34.4%
66 | COc1ccc2c(c1)C(=O)CC1(CCN(Cc3ccc(F)cc3)CC1)O2 | -0.371%
67 | O=C(CN(Cc1cccnc1)CC1CCCO1)Nc1ccc(F)cc1 (stereo not given) | 21.6%
68 | COc1ccc(C(C(=O)O)N2CCC(Cn3cccn3)CC2)c(OC)n1 (stereo not given) | -40%
69 | Cc1cnn(CC(C)NCc2ccc(OCc3ccncc3)cc2)c1 (stereo not given) | 54.6%
70 | CCCS(=O)(=O)N1CCCN(CCCOC)CC1 | -13.6%
71 | CC(C(=O)Nc1ccnn1C(C)C)N1CCc2nn(C)c(=O)cc2C1 (stereo not given) | 1.98%
72 | CCOCC1CN(S(C)(=O)=O)Cc2cnn(CC3CCOCC3)c21 (stereo not given) | 30.1%
73 | Cc1cccc(CN2C[C@H]3CCC[C@@]3(COCc3csc(C)n3)C2)n1 | -28.2%
74 | COC[C@@]12CCO[C@@H]1CCN(C(=O)COc1ccccc1OC)C2 | -19.9%
75 | Cn1nc(C2CCN(C(=O)Cc3ccsc3)CC2)c2cccnc21 | 28%
76 | CC1CN(Cc2noc(C3CC3)n2)CCN1Cc1noc(C2CC2)n1 (stereo not given) | 33.8%
77 | CCC(O)CN(c1ccccc1)S(=O)(=O)c1cnc(C)s1 (stereo not given) | 37.8%
78 | CCN(CC)c1ccc(C(=O)NCc2cccnc2-n2cncn2)cn1 | 16.6%
79 | CCS(=O)(=O)CCN(C)Cc1cc(C)ccc1OC | 21.1%
80 | CC(C)NC(=O)CC(C)NCc1ccc(F)cc1Cl (stereo not given) | 53.6%
81 | Cc1ccc(C#N)cc1NC(=O)NC1CCCN(c2ncccn2)C1 (stereo not given) | 42%

Row | Structure (SMILES) | INHIBITION
82 | CCn1ccnc1CN1CCN(CCOc2ccccc2C#N)CC1 | 14.1%
83 | CCCC(=O)N(Cc1ccncc1)C(C)CC (stereo not given) | 49%
84 | CCc1ccc(CN2CCCn3c(nc(Cn4ccnc4)cc3=O)C2)o1 | -2.17%
85 | Cc1nc2c(C)cccc2cc1C(=O)N1CCC2(CCNCC2)CC1 | 47.7%
86 | Cc1csc2ncnc(N3CCC(Cn4cc(C(C)(C)N)nn4)CC3)c12 | 84.2%
87 | Cc1nc(C)c(C)c(N2CCC3(CCOC3)C2)n1 (stereo not given) | -129%
88 | Cc1cc(C)cc(NCCC(=O)NC2CCN(C(=O)C3CC3)CC2)c1 | -18.3%
89 | c1ccc2c(N3CCCCC3Cn3cccn3)ncnc2c1 (stereo not given) | 11.575%
90 | Cc1nc(Nc2ncccn2)cc(C2CCCN2C2CCOCC2)n1 (stereo not given) | 15.4%
91 | Cc1cn2c(n1)CCC(NC(=O)c1cc(C3CC3)[nH]n1)C2 (stereo not given) | -1.14%
92 | CN(C)c1cccc(C2CCN(C3COCC3O)CC2)n1 (stereo not given) | 26.7%
93 | O=C(NC[C@H]1OC[C@@H]2CN(Cc3ccco3)CC[C@@H]21)c1cccnc1 | 8.03%
94 | COCCO[C@H]1CCN(C(=O)c2cc(C)on2)[C@H]1Cc1ccccc1 | 28.2%
95 | COc1cc(Cl)c(NC(=O)NCCn2cccc2)cc1OC | -102%
96 | COc1ccccc1OCC(=O)NS(=O)(=O)c1ccc(F)cc1F | 63.3%
97 | CN(C)c1cc(C(=O)N2CCCCC2Cn2cccn2)ccn1 (stereo not given) | 17.5%
98 | O=C(CN1CCCC1Cn1cncn1)NCC1(c2ccccc2)CC1 (stereo not given) | 89.1%
99 | Fc1cnc(N2CC[C@@H](N3CCOCC3)[C@@H]2Cc2cccnc2)nc1 | 43.8%
100 | Cc1ccc(CNC(=O)Nc2nccs2)cn1 | -31.8%
101 | CC(=O)N1CCCC1c1ccc(C(=O)N2CCOCC2)s1 (stereo not given) | 21.7%
102 | Cn1nnc2c1CCN(C(=O)C1CCC1)C2COCCN1CCCC1 (stereo not given) | 19.5%
103 | COCCn1ccnc1C1CCCN(C(=O)c2cc(F)cc(F)c2)C1 (stereo not given) | 40.2%
104 | Cc1nn(C)c(C)c1CCC(=O)N1CCCC(n2cccn2)C1 (stereo not given) | 16.9%
105 | Cc1nnc2n1CCN(C(C(=O)N1CCCCC1)c1ccccc1)C2 (stereo not given) | 11.15%
